# Measured values from PubChem BioAssay (EPA / NIEHS).
# Results filed as inconclusive are left out. Calls of active or inactive are those of the source. Rule for the calls: active = hit-call score of the fitted dose curve at least 0.9, where 1 is the maximum; inconclusive = response in the unintended direction; inactive = score below 0.9.
# How the values were obtained:
# [1] = biological target: Voltage-dependent N-type calcium channel subunit alpha-1B (Rattus norvegicus) (UniProt Q02294); assay: NVS_IC_rCaChN: NovaScreen (NVS) Ion Channel Assay for rat Calcium Channel, Type N (CaChN) (AID 2283317)
# [2] = biological target: human Thromboxane A2 Receptor (TXA2), TBXA2R (gene 6915) (UniProt P21731); assay: NVS_GPCR_hTXA2: NovaScreen (NVS) G Protein-Coupled Receptor Assay for human Thromboxane A2 Receptor (TXA2) (AID 2283282);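 note: actives reduce bound radioligand signal relative to DMSO baseline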
# Sequence of human Thromboxane A2 Receptor (TXA2), TBXA2R (gene 6915) (P21731 whole entry, looked up): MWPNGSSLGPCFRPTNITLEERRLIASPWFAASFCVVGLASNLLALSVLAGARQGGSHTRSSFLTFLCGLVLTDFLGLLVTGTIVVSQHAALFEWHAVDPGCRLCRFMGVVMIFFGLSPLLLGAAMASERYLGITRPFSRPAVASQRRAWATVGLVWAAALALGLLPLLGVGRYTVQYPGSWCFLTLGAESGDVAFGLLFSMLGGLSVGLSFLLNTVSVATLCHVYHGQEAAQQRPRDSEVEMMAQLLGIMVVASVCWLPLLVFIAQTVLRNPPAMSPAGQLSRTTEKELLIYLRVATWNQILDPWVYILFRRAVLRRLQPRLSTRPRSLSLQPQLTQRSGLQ
# Method in brief: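 Cell-free radioligand binding with human platelet-derived receptor; 1 h after dosing, filter-based scintillation counting, loss of signal vs DMSO. Primary screen in duplicate at 25 uM.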
# [3] = biological target: Sodium channel protein type 1 subunit alpha (Rattus norvegicus) (UniProt P04774); assay: NVS_IC_rNaCh_site2: NovaScreen (NVS) Ion Channel Assay for rat Sodium Channel, Site 2 (NaCh) (AID 2283322);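 note: hit means loss of radioligand binding signal relative to DMSO so AC50 marks displacement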
# Method in brief: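 Membranes: rat forebrain. Format: competitive radioligand displacement, filter separation, scintillation readout, 1 h exposure. Primary screen in duplicate at 25 uM; actives retested in concentration series.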
# [4] = test system: guinea pig Atrionatriuretic Peptide Receptor A (ANPA), gene 100135578; assay: NVS_GPCR_gANPA: NovaScreen (NVS) G Protein-Coupled Receptor Assay for guinea pig Atrionatriuretic Peptide Receptor A (ANPA) (AID 2283291)
# Method in brief: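 Radioligand binding to guinea pig cerebellar membranes was measured after 1 h by filter-based scintillation counting. Chemicals were tested in duplicate at 25 uM, with hits run in concentration-response to a maximum of 50 uM. Binding loss was fitted against DMSO.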
# [5] = biological target: rat Corticotropin Releasing Factor Receptor (CRF), Crhr1 (gene 58959) (UniProt P35353); assay: NVS_GPCR_rCRF: NovaScreen (NVS) G Protein-Coupled Receptor Assay for rat Corticotropin Releasing Factor Receptor (CRF) (AID 2283300)
# Sequence of rat Corticotropin Releasing Factor Receptor (CRF), Crhr1 (gene 58959) (P35353 whole entry, looked up): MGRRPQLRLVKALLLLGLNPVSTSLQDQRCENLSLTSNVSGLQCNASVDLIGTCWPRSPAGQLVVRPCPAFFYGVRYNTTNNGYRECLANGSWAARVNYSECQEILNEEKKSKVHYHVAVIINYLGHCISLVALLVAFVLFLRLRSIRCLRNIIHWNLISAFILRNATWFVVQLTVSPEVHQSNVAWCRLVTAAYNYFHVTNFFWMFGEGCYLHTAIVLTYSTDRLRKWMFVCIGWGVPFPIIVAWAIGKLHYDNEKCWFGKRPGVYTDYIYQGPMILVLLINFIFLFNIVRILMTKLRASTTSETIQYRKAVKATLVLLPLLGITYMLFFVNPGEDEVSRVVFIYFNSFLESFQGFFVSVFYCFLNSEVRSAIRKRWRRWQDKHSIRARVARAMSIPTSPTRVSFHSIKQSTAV
# Method in brief: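 Rat cortical membranes used as receptor source in a radioligand competitive displacement binding assay; scintillation read 2 h after dosing. Primary screen run in duplicate at 25 uM; loss of signal versus DMSO baseline indicates binding.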
# [6] = biological target: rat Gamma-Aminobutyric Acid Type B Receptor (GABBR), Gabbr1 (gene 81657) (UniProt Q9Z0U4); assay: NVS_GPCR_rGABBR: NovaScreen (NVS) G Protein-Coupled Receptor Assay for rat Gamma-Aminobutyric Acid Type B Receptor (GABBR) (AID 2283301)
# Sequence of rat Gamma-Aminobutyric Acid Type B Receptor (GABBR), Gabbr1 (gene 81657) (Q9Z0U4 whole entry, looked up): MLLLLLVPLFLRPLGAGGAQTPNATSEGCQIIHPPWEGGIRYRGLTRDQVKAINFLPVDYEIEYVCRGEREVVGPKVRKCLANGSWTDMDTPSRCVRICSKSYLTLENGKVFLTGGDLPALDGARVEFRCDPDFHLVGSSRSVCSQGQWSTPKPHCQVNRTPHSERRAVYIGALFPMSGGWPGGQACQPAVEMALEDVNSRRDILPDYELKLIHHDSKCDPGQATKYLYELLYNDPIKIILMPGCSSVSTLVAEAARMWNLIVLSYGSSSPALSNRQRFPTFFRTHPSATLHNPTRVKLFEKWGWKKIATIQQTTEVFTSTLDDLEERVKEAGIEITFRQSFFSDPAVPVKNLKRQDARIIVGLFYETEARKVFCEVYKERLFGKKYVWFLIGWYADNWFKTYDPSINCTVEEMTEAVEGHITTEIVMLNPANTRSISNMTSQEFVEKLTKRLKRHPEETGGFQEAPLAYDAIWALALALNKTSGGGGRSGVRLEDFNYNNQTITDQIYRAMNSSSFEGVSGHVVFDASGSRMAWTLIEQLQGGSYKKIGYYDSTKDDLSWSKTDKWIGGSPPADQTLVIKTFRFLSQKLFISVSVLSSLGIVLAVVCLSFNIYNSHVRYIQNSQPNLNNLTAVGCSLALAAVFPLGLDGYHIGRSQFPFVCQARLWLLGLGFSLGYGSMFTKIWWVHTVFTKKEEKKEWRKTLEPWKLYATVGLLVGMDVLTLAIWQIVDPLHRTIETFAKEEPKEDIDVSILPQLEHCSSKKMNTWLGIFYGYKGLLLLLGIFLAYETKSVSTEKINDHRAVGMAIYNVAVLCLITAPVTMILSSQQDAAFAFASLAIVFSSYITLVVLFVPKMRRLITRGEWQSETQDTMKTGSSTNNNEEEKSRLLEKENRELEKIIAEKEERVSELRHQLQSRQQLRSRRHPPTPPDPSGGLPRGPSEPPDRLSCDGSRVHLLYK
# Method in brief: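 Radioligand displacement on rat cortical membranes, 1 h, filter-based scintillation counting. Primary screen at 25 uM in duplicate; compounds passing threshold re-tested in concentration-response up to 50 uM; loss of binding fitted against DMSO.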
# [7] = biological target: rat Neonicotinoid receptor (NNR), Chrna7 (gene 25302) (UniProt Q05941); assay: NVS_LGIC_rNNR_BungSens: NovaScreen (NVS) Ligand-Gated Ion Channel Assay for rat Neonicotinoid receptor (NNR) (AID 2283315)
# Sequence of rat Neonicotinoid receptor (NNR), Chrna7 (gene 25302) (Q05941 whole entry, looked up): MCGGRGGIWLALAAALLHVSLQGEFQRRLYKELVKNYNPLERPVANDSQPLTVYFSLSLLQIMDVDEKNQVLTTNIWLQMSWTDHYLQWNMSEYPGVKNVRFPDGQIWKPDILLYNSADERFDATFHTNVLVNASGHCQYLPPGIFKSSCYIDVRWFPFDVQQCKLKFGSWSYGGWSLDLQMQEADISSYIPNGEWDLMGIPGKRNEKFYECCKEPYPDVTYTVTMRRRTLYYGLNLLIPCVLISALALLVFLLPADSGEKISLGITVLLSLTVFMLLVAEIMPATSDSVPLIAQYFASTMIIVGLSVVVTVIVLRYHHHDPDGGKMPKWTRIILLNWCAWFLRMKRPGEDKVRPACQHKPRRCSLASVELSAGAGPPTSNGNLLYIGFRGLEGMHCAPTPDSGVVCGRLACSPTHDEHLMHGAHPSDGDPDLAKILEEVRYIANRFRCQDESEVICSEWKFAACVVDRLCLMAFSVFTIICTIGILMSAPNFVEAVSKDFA
# Method in brief: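 Radioligand displacement binding on rat cortical membranes, 2.5 h incubation, filtration and scintillation counting. Loss of specific binding fitted relative to DMSO.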
smiles,measurement,setting,value
ClC1=C(Cl)C2(Cl)C3C(Cl)C(Cl)CC3C1(Cl)C2(Cl)Cl (stereo unspecified),outcome,[1],inactive
N#Cc1ccc(O)cc1,outcome,[2],inactive
same,AC50,[3],41.3 µM (active)
CC(Cc1ccc(OCC(=O)O)cc1)NCC(O)c1csc(C(F)(F)F)n1 (stereo unspecified),outcome,[4],inactive
same,outcome,[5],inactive
same,outcome,[6],inactive
CC(C)(C)c1ccccc1OP(=O)(Oc1ccccc1)Oc1ccccc1,outcome,[3],inactive
CSC(C)(C)C=NO,outcome,[2],inactive
same,outcome,[7],inactive
same,outcome,[3],inactive
CCOP(=S)(OCC)SCS(=O)(=O)CC,outcome,[3],inactive
